Sampled rows, rich in hits. Any-hit rate of the full collection: about 2.3%.
CHO-K1 Ca PAM = nonselective calcium activators in parental CHO-K1 cells, primary screen, counter-screen for M1 PAM project, cell-based, Fluo-8 calcium fluorescence, full deck, 1536-well | 360,000 compounds, 0.02% hits | activation, % at 3 µM | AID 602247, 2012 | ATP EC20; 0% at ATP EC20, 100% at ATP max;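 active = activation above the run cutoff, the mean activation of all test compounds plus 3 SD, cut at about 40% in these data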;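 note: peak over basal fluorescence ratio in a 140 s read after ATP addition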
CHO-K1 Ca antag = M1 antagonist counterscreen hit in parental CHO-K1 cells; ATP-induced calcium, Fluo-8 fluorescence; inhibition, % at 3 µM; 360,000 compounds, 0.6% hits;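 active = inhibition above a per-plate cutoff, the plate's mean sample inhibition plus 3 SD, cut at about 24% in these data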;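 note: 0% = DMSO plus EC80 ATP and 100% = DMSO alone without ATP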
M1 ag parental = counter-screen for M1 agonists: effect in parental CHO-K1 cells; activation, % at 3 µM; Fluo-8 calcium fluorescence; scaled to maximal ATP response, vehicle zero; 360,000 compounds, 0.48% hits; in the data active = activation above about 15%;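 note: untransfected CHO-K1 host cells lacking M1 receptor as counterscreen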
M1 PAM = human M1 muscarinic receptor positive allosteric modulators, primary screen, CHO-K1 cells, Fluo-8 calcium fluorescence, 1536-well. Muscarinic acetylcholine receptor M1 (Homo sapiens), P11229. CHO-K1 hM1, ACh EC20; 0% = ACh EC20, 100% = maximal ACh. activation, % at 3 µM. 360,000 compounds, 0.088% hits. AID 588819, 2011; in the data active = activation above about 19%, passing the limit was not always enough
Target sequence (P11229 whole entry, looked up): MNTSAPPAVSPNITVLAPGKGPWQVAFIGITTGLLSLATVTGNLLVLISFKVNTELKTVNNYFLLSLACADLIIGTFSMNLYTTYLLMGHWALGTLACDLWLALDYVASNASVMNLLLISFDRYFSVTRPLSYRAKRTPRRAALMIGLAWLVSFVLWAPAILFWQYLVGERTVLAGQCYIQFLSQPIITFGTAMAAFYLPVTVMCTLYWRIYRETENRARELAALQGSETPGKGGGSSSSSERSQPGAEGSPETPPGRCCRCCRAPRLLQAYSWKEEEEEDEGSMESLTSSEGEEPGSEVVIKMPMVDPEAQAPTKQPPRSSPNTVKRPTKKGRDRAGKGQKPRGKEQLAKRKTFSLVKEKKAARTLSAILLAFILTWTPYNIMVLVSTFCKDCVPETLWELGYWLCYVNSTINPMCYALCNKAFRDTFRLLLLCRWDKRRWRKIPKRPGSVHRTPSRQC
M1 ag = human M1 muscarinic receptor agonists, primary screen, Fluo-8 calcium fluorescence, CHO-K1 cells, HTS. 360,000 compounds, 0.33% hits. CHO-K1 hM1, agonist mode; 0% DMSO, 100% acetylcholine EC100. Muscarinic acetylcholine receptor M1 (Homo sapiens), P11229. activation, % at 3 µM;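 active = activation above the run's mean compound activation plus 3 SD, cut at about 16% in these data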;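 note: peak over basal fluorescence ratio within a 140 s kinetic read after compound addition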
CHRM1 antagonist = human M1 muscarinic receptor antagonists, primary screen, CHO-K1 cells, Fluo-8 calcium fluorescence, 1536-well; Muscarinic acetylcholine receptor M1 (Homo sapiens), P11229; CHO-K1 hM1, ACh EC80 antagonist; inhibition, % at 3 µM; 360,000 compounds, 1.3% hits; AID 588852, 2011;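 active = percent inhibition above its own plate's cutoff, namely the mean of that plate's compound wells plus 3 SD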;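 note: peak over basal fluorescence ratio during 140 s after agonist addition; 0% = ACh EC80 plus DMSO and 100% = DMSO alone without agonist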
* hit, by the source's call.

What do the screens show for `Cc1ccccc1N=C/C=C1\N(C)c2ccccc2C1(C)C`?
CHO-K1 Ca PAM: -8.0; CHO-K1 Ca antag: 19.6; M1 ag parental: 0.5; M1 PAM: -6.7; M1 ag: -1.3; CHRM1 antagonist: 25.2*

Results for CCN(CC)CCOC(=O)C(c1ccccc1)C1CCCCC1 (stereo not drawn) ?
CHO-K1 Ca PAM: -7.3; CHO-K1 Ca antag: 4.2; M1 ag parental: 0.0; M1 PAM: -26.8; M1 ag: -6.8; CHRM1 antagonist: 99.1*

Results for CCC(=O)N1CCN(c2ccc(NC(=O)c3ccco3)cc2Cl)CC1 ?
CHO-K1 Ca PAM: -8.4; CHO-K1 Ca antag: -7.9; M1 ag parental: 3.6; M1 PAM: 2.6; M1 ag: -1.3; CHRM1 antagonist: -5.9

Results for CC1(c2ccc(Cl)cc2)NC(=O)N(CC(=O)Nc2ccc3c(c2)OCO3)C1=O (stereo not drawn) ?
CHO-K1 Ca PAM: -10.6; CHO-K1 Ca antag: 1.0; M1 ag parental: 4.9; M1 PAM: -5.0; M1 ag: 19.5*; CHRM1 antagonist: 4.1

How did COCCn1c(-c2ccc(Br)cc2)nc2oc3cc(OC)ccc3c(=O)c2c1=O do in these assays?
CHO-K1 Ca PAM: -14.7; CHO-K1 Ca antag: 3.5; M1 ag parental: -0.4; M1 PAM: 3.3; M1 ag: -5.9; CHRM1 antagonist: -2.3

Results for COc1cc(OC)cc(C(=O)NCC(=O)NC(C)CCc2ccccc2)c1 (stereo not drawn) ?
CHO-K1 Ca PAM: 5.1; CHO-K1 Ca antag: -2.6; M1 ag parental: 1.3; M1 PAM: 2.8; M1 ag: -2.3; CHRM1 antagonist: -0.3

Results for Cc1noc(C)c1NC(=O)N(C)C[C@H]1OCCCC[C@@H](C)Oc2ccc(NC(=O)Nc3ccc(F)cc3)cc2C(=O)N([C@@H](C)CO)C[C@H]1C ?
CHO-K1 Ca PAM: 6.5; CHO-K1 Ca antag: 3.4; M1 ag parental: 0.1; M1 PAM: 6.3; M1 ag: -4.7; CHRM1 antagonist: -9.9

How did C[C@@H]1CN([C@@H](C)CO)C(=O)CCCn2nncc2CO[C@@H]1CN(C)C(=O)Nc1cccc(C(F)(F)F)c1 do in these assays?
CHO-K1 Ca PAM: -5.1; CHO-K1 Ca antag: 26.3*; M1 ag parental: -0.4; M1 PAM: 10.4; M1 ag: -1.2; CHRM1 antagonist: -16.2

Results for CCN(CC(=O)Nc1c(F)cccc1F)C(=O)CSc1nc(C)cc(C)n1 ?
CHO-K1 Ca PAM: -10.4; CHO-K1 Ca antag: 1.5; M1 ag parental: 0.1; M1 PAM: 11.7; M1 ag: -2.4; CHRM1 antagonist: -6.7

What do the screens show for `COc1cc2c(cc1OC)CN(CCC(C)c1ccc(Cl)cc1)CC2` (stereo not drawn)?
CHO-K1 Ca PAM: 9.7; CHO-K1 Ca antag: -10.4; M1 ag parental: 1.0; M1 PAM: -19.8; M1 ag: 0.3; CHRM1 antagonist: 43.0*

How did Cc1nn(Cc2ccccc2)c(C)c1NC(=O)Cn1nc([N+](=O)[O-])c(Cl)c1C do in these assays?
CHO-K1 Ca PAM: 10.3; CHO-K1 Ca antag: -24.5; M1 ag parental: 1.4; M1 PAM: -0.1; M1 ag: -1.6; CHRM1 antagonist: -3.9

How did COc1ccc(/C=C/C(=O)NCCCN2CCCC2)cc1 do in these assays?
CHO-K1 Ca PAM: 3.7; CHO-K1 Ca antag: -2.0; M1 ag parental: 6.5; M1 PAM: -15.5; M1 ag: -8.2; CHRM1 antagonist: 41.1*

Results for Cc1ccc(S(=O)(=O)N(CC(=O)NC2CC2)c2ccc(C)c(Cl)c2)cc1 ?
CHO-K1 Ca PAM: 2.8; CHO-K1 Ca antag: -1.4; M1 ag parental: 1.5; M1 PAM: 3.3; M1 ag: -4.2; CHRM1 antagonist: -1.8

Results for COc1ccc(NS(=O)(=O)c2cccc(C(=O)N(C)CC(=O)Nc3ccc(C)cc3)c2)cc1 ?
CHO-K1 Ca PAM: 17.9; CHO-K1 Ca antag: -3.5; M1 ag parental: 1.3; M1 PAM: 1.0; M1 ag: -2.1; CHRM1 antagonist: -3.6

How did Cc1ccc2oc(=O)c3cc(C(=O)NCCCN4CCc5ccccc5C4)sc3c2c1 do in these assays?
CHO-K1 Ca PAM: 18.2; CHO-K1 Ca antag: -14.9; M1 ag parental: 0.3; M1 PAM: -20.8; M1 ag: -14.0; CHRM1 antagonist: 24.9*

How did O=C(COc1ccccc1C(=O)O)Nc1nc2ccc([N+](=O)[O-])cc2s1 do in these assays?
CHO-K1 Ca PAM: 3.9; CHO-K1 Ca antag: 11.2; M1 ag parental: 13.0; M1 PAM: -9.9; M1 ag: 4.5; CHRM1 antagonist: 26.4*

How did Cc1ccc(-n2nc(C)c(C(=O)Nc3cccc(C(=O)NC4CC4)c3)n2)c(C)c1 do in these assays?
CHO-K1 Ca PAM: -17.0; CHO-K1 Ca antag: -0.8; M1 ag parental: 2.9; M1 PAM: -10.8; M1 ag: -5.4; CHRM1 antagonist: 23.7

How did CCN(Cc1ccc(C#CCCO)cc1)CC1CCCN(CCc2cccc(F)c2)C1 (stereo not drawn) do in these assays?
CHO-K1 Ca PAM: 1.5; CHO-K1 Ca antag: 2.3; M1 ag parental: 0.3; M1 PAM: -28.4; M1 ag: -8.2; CHRM1 antagonist: 51.9*

How did COc1cc(C(=O)NCC(c2cccs2)N2CCOCC2)ccc1OCc1ccc(Cl)cc1 (stereo not drawn) do in these assays?
CHO-K1 Ca PAM: -7.2; CHO-K1 Ca antag: 7.4; M1 ag parental: 7.2; M1 PAM: -9.7; M1 ag: -1.5; CHRM1 antagonist: 13.5

Results for CCN(C(=O)Cn1ccc(C(F)(F)F)n1)c1c(N)n(Cc2ccccc2)c(=O)[nH]c1=O ?
CHO-K1 Ca PAM: -0.1; CHO-K1 Ca antag: -10.7; M1 ag parental: 1.2; M1 PAM: 6.4; M1 ag: -1.3; CHRM1 antagonist: -3.8

How did CC1(C)Cc2c(cnn2-c2cccc(F)c2)C(NC(=O)CCc2cnccn2)C1 (stereo not drawn) do in these assays?
CHO-K1 Ca PAM: 6.8; CHO-K1 Ca antag: -7.3; M1 ag parental: 0.7; M1 PAM: 11.7; M1 ag: -2.6; CHRM1 antagonist: -5.2

What do the screens show for `Cc1ccc(/C=C2\C(=O)NC(=O)N2C)o1`?
CHO-K1 Ca PAM: 10.0; CHO-K1 Ca antag: 4.0; M1 ag parental: -0.2; M1 PAM: 10.3; M1 ag: -2.4; CHRM1 antagonist: 0.5

Results for CC1(C#CC[N+]2(C)CCCCC2)CCC2C(O1)c1ccccc1OC2(C)C (stereo not drawn) ?
CHO-K1 Ca PAM: 17.1; CHO-K1 Ca antag: -19.5; M1 ag parental: 0.0; M1 PAM: -5.3; M1 ag: 102.8*; CHRM1 antagonist: 81.9*

Results for CCOc1ccc(C2NC(=O)NC(C)=C2[N+](=O)[O-])cc1OC (stereo not drawn) ?
CHO-K1 Ca PAM: 6.8; CHO-K1 Ca antag: -9.8; M1 ag parental: 0.5; M1 PAM: 1.8; M1 ag: -3.0; CHRM1 antagonist: -18.5

Screening data from PubChem.
